ERAP1 HTS inh – human ERAP1 aminopeptidase inhibitors, primary screen, biochemical, single point, plate reader. Endoplasmic reticulum aminopeptidase 1 (Homo sapiens), Q9NZ08. recombinant ERAP1, Leu-AMC fluorescence, 60 min. inhibition, % at 10.7 µM. 340,000 compounds, 0.15% hits;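 active means mean replicate inhibition of at least 30%, or all replicates individually reaching that 30% level; inactive means mean below 30% and not every replicate reaching it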;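 further: 0% = neutral control wells and 100% = L-leucinethiol positive control wells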
FGF22 binding – binders of human FGF22 protein, primary screen, FGF22 synaptogenesis inhibitor project, biophysical, thermal shift, single point | Fibroblast growth factor 22 (Homo sapiens), Q9HCT0 | AID 651658, 2012 | recombinant FGF22 thermal shift, SYPRO orange fluorescence; percent of sucrose octasulfate shift, DMSO zero | activity (Tm shift, normalised), % at 9.99 µM | 340,000 compounds, 1.5% hits;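 active means mean Tm shift, scaled 0 neutral to 100 positive control, at about 1.3% or above, every replicate too, limit read from the data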
Target sequence (Q9HCT0 whole entry, looked up): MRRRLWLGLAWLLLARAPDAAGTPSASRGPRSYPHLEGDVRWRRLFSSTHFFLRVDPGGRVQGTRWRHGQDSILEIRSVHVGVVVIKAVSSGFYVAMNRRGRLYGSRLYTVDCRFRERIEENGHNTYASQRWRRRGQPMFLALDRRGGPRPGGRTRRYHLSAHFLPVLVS
SIRT5 block – SIRT5 desuccinylase inhibitors, primary screen, biochemical, fluorescence imaging, single point, set 5; NAD-dependent protein deacylase sirtuin-5, mitochondrial (Homo sapiens), Q9NXA8; Purified SirT5, succinyl-peptide AMC, trypsin-coupled fluorescence; inhibition, % at 15 µM; 330,000 compounds, 1.1% hits; AID 652115, 2013; in the data active means inhibition above about 15%
Casp6 inh – human caspase-6 inhibitors, primary screen, biochemical, VEID-R110 fluorescence, single point, set 2 | P55212 | purified caspase-6, Z-VEID-R110 cleavage fluorescence | inhibition, % at 12.5 µM | 350,000 compounds, 0.53% hits;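 active means mean inhibition across replicates at least about 35%, with every replicate also reaching that limit, limit read from the data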;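 further: 0% = median of neutral control wells and 100% = no fluorescence left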
Target sequence (P55212 24-179 limits assumed): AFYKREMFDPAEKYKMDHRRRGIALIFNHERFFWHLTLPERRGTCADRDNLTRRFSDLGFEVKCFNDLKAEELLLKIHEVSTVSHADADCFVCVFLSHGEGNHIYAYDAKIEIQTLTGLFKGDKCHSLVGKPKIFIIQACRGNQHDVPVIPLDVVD
Target sequence (P55212 194-293 limits assumed): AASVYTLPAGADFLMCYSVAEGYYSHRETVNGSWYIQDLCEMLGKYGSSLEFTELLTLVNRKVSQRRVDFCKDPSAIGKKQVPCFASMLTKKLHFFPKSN
INS-1E GSIS act – GLuc luminescence reporter in INS-1E cells, primary screen for activators of glucose-dependent secretion of insulin. INS-1E GLuc reporter insulin secretion, 2-3 h. activation, % at 16.6 µM. 370,000 compounds, 0.61% hits. AID 743287, 2014;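 active means lowest replicate activation of at least 40%, so every replicate reaches that level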;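 further: 0% = median of neutral control wells and 100% = median of IBMX positive control wells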
* marks the source's active call; other numbers are inactive results; . = no result shown; ! = not confirmed by another sample. Most compounds without a hit are left out; they make up all but 3.3% or so of the library.

SMILES	ERAP1 HTS inh	FGF22 binding	SIRT5 block	Casp6 inh	INS-1E GSIS act
COc1ccc(S(=O)(=O)N(C)C[C@H]2OCCCC[C@H](C)Oc3ccc(NC(=O)Nc4ccc(F)cc4)cc3C(=O)N([C@H](C)CO)C[C@H]2C)cc1	-1	1	17*!	-1	-5
O=C1CN(C(=O)COC(=O)CNS(=O)(=O)c2ccccc2)c2ccccc2N1	3	43*	-4	1	-5
CCCNC(=O)N(C)C[C@@H]1Oc2ncc(Br)cc2C(=O)N([C@H](C)CO)C[C@@H]1C	-4	0	20*!	1	14
C=CCNC(=S)N/N=C/c1ccc(-c2cc(Cl)ccc2Cl)o1	.	.	.	.	124*
Fc1ccccc1CNC(=S)NC1CCCCC1	-2	0	-18	0	-36
CCOc1ccc(CCNC(=O)CSc2cc(=O)n(C)c3ccccc23)cc1OCC	.	.	.	.	57*
O=C1CN(C(=O)COC(=O)/C=C/c2ccc(S(=O)(=O)N3CCOCC3)cc2)c2ccccc2N1	-2	42	2	2	.
CC1(C)CC(N2CCOCC2)=CC(=[N+]2CCOCC2)C1	22	0	4	-1	3
COc1cccc(/C=N/NC(=O)CN(C2=NS(=O)(=O)c3ccccc32)c2ccccc2)c1	.	.	.	.	-3
COc1cccc(C(=O)OCC(=O)Nc2sc3c(c2C(N)=O)CCC3)c1O	0	0	9	41*	1
CCOc1ccc(NC(=O)/C(C#N)=C/c2ccc(N3CCCC3)c(C)c2)cc1	.	.	.	.	115*
Cc1ccc(S(=O)(=O)N2C[C@H](O)COC[C@@H]3O[C@H](CC(=O)NCc4ccc(Cl)c(Cl)c4)CC[C@H]32)cc1	0	0	-1	-1	-18
C[C@@H]1CN([C@@H](C)CO)C(=O)Cc2cc(NC(=O)Nc3ccc4c(c3)OCO4)ccc2O[C@H]1CN(C)Cc1ccc(C(F)(F)F)cc1	2	0	-6	-4	-8
CC1=CC(C)C(=O)N(CCN2CCOCC2)C(C)=C1 (configuration not stated)	3	43*	.	-2	8
O=C(CC(NC(=O)c1ccccc1)c1ccccc1)Nc1cccc2ccccc12 (configuration not stated)	.	.	.	.	95*
O=C(Oc1ccc(F)cc1)c1ccc2c(=O)n3c(nc2c1)CCC3	32*	0	-1	1	2
C[C@H](CO)N1C[C@H](C)[C@@H](CN(C)Cc2ccc(C(F)(F)F)cc2)OCCCC[C@H](C)Oc2ccc(NS(=O)(=O)c3ccc(F)cc3)cc2C1=O	0	.	20*	0	-18
O=C(NCCNC(=O)c1ccccc1F)c1ccccn1	-3	0	16*	0	7
COc1ccc(S(=O)(=O)N(C)C[C@H]2OCCCC[C@@H](C)Oc3ccc(NS(=O)(=O)c4ccc(F)cc4)cc3C(=O)N([C@@H](C)CO)C[C@H]2C)cc1	1	0	18*	1	-8
CO[C@H]1CN(C)C(=O)c2cc(NC(=O)C3CCOCC3)ccc2OC[C@@H](C)N(C(C)=O)C[C@H]1C	0	0	-6	0	-1
C[C@@H]1CN([C@H](C)CO)S(=O)(=O)c2ccc(-c3ccncc3)cc2O[C@@H]1CN(C)C(=O)C1CCC1	.	.	.	.	1
CCC1C(=O)N=C(SCC(=O)Nc2nc3ccccc3s2)NC1=O (configuration not stated)	1	0	9	40*	3
COc1cc(Cl)c(C)cc1NC(=O)CSC	.	.	.	.	-9
Cc1ccc(S(=O)(=O)N(C)C[C@@H]2Oc3c(NC(=O)Nc4ccc5c(c4)OCO5)cccc3C(=O)N([C@@H](C)CO)C[C@H]2C)cc1	-5	0	10	-2	-11
C[C@H]1CN([C@@H](C)CO)C(=O)c2cc(C#CC3CCCCC3)cnc2O[C@@H]1CN(C)Cc1cncnc1	-5	0	-4	0	-19
SMILES	ERAP1 HTS inh	FGF22 binding	SIRT5 block	Casp6 inh	INS-1E GSIS act
O=C(CSc1ccsc1[N+](=O)[O-])NCc1ccco1	5	0	0	46*	1
COc1ccc(NC(=O)Nc2ccc3c(c2)C(=O)N([C@H](C)CO)C[C@@H](C)[C@H](CN(C)S(=O)(=O)c2cccs2)OCCCC[C@H](C)O3)cc1	-2	0	-2	-1	-3
COc1cc(/C=C/C(=O)OCC(=O)NCCCc2ccccc2)cc(OC)c1OC	-1	0	2	0	10
C[C@@H]1CN([C@@H](C)CO)C(=O)c2cc(NC(=O)c3ccccc3)ccc2O[C@@H](C)CCCCO[C@H]1CN(C)C(=O)C1CCCCC1	-2	0	6	0	-16
Cc1cc(NC(=S)NC(=O)CC(C)C)ccc1Br	-1	35*	-3	2	-6
O=C(O)c1cc(N2CCCCC2)nc2ccccc12	0	43*	.	0	.
CCCCC1=CC2=C(c3ccco3)C(=O)C(C)(OC(=O)c3ccc(OC)cc3)C(=O)C2=CN1CCCOC(C)C (configuration not stated)	0	0	34*	33	3
COC(=O)C1=C(C)N(Cc2cccc(C(F)(F)F)c2)C(=NCc2ccc3c(c2)OCO3)NC1c1cccc(C(F)(F)F)c1 (configuration not stated)	0	42	.	6	.
Cc1cc2c(NCCc3ccccc3)ncnc2s1	0	0	-3	2	-16
COc1cc(NC(=O)Nc2ccc3c(c2)OCO3)cc(OC)c1OC	0	43*	-1	-1	1
CCOc1cccc(-c2csc(C3COc4ccccc4O3)n2)c1 (configuration not stated)	.	.	.	.	126*
COc1ccc(CCN2CC(C(=O)NCCc3ccc(C)cc3)CC2=O)cc1OC (configuration not stated)	.	0	-3	48*	-2
COc1ccc(NC(=O)N(C)C[C@@H]2OCc3cn(nn3)CCCC(=O)N([C@H](C)CO)C[C@@H]2C)c(OC)c1	4	0	-4	-1	-11
COCC(=O)Nc1ccc2c(c1)C(=O)N(C)C[C@H](OC)[C@@H](C)CN(Cc1ccccc1OC)[C@H](C)CO2	-1	0	4	0	-1
CO[C@@H]1CN(C)C(=O)c2cc(NS(C)(=O)=O)ccc2OC[C@@H](C)N(CC2CCOCC2)C[C@H]1C	-1	.	-1	1	-1
CS(=O)(=O)Nc1ccc2c(c1)[C@H]1C[C@@H](CC(=O)NC3CCCCC3)O[C@@H](CO)[C@H]1O2	-1	0	-2	-3	-3
COc1ccc(C(CC(=O)O)n2cnnn2)cc1 (configuration not stated)	4	42	-3	-1	3
COc1ccc(C(C)=O)cc1OCc1ccccc1	1	0	.	-3	23
COc1ccc(S(=O)(=O)Nc2ccc3c(c2)C(=O)N([C@@H](C)CO)C[C@@H](C)[C@H](CN(C)S(=O)(=O)c2ccccc2)OCCCC[C@H](C)O3)cc1	-2	0	22*	2	-4
O=c1cc(Br)c(O)c(Br)cc1Br	7	1	9	91*	15

Bioassay records deposited in PubChem BioAssay by Broad Institute.
